# Measured values reported in ChEMBL document CHEMBL1157539, “Thousands of chemical starting points for antimalarial lead identification” (Nature, 2010).
# System: Plasmodium falciparum
# Experiment: GSK_TCMDC: Inhibition of Plasmodium falciparum 3D7 in whole red blood cells, using parasite LDH activity as an index of growth. Test compounds present at 2uM
# Type: functional
row,Compound,Inhibition
1,CCCc1cc(Cc2cnc(N)nc2N)cc(CCC)c1OCCCCC(=O)OC,94%
2,CN(C)C(S)=NN=Cc1cccc(O)c1O,91%
3,CC(=O)Oc1c(C(=O)C2CCC(C(C)(C)C)CC2)c(OC(C)=O)c2ccccc2c1OC(C)=O (configuration not stated),96%

# System: Plasmodium falciparum
# Experiment: GSK_TCMDC: Inhibition of Plasmodium falciparum Dd2 in whole red blood cells, using parasite LDH activity as an index of growth. Test compounds present at 2uM
# Type: functional
row,Compound,Inhibition
1,COc1cc2nc(NCCc3ccccc3)nc(NCc3nccs3)c2cc1OC,93%
2,CCOc1cccc(C(=O)Nc2cccc(CN3CCCN(Cc4cccc(O)c4)CC3)c2)c1.O=C(O)C(F)(F)F,18%
3,Cc1[nH]c(C)c(-c2ccc(Oc3cccc(Cl)c3)cc2)c(=O)c1Br,97%
4,CN(C)c1cc(NC(=O)Nc2ccc(SC(F)(F)F)cc2)c2ccccc2n1,100%
5,O=C(Nc1cc(C(F)(F)F)cc(C(F)(F)F)c1)NC(CCCN1CCC2(CC1)OCc1ccccc12)c1ccc(Cl)c(Cl)c1 (configuration not stated),87%
6,CN1CCCC(CN2CCN(Cc3cccc(-c4cccc(-c5nc6ccccc6[nH]5)c4)c3)CC2)C1.O=C(O)C(F)(F)F (configuration not stated),99%
7,NC1CCN(Cc2cccc(-c3ccc(-c4nc5ccccc5[nH]4)s3)c2)C1.O=C(O)C(F)(F)F (configuration not stated),62%
8,CO/C(=C\C=C\c1cc2cc(Cl)c(Cl)cc2[nH]1)C(=O)Nc1ccc(NCCN(C)C)nc1.Cl,56%
9,CCCNCc1ccc(-c2ccc(CN(C(=O)c3nn(-c4ccccc4)nc3C)C3CC3)cc2)nc1.O=C(O)C(F)(F)F,0%
10,CCC(C)NC(=O)CN1CN(c2ccccc2)C2(CCN(C(=O)c3ccc4ccccc4c3)CC2)C1=O (configuration not stated),78%
11,O=C(Nc1cccc(CN2CCCN(Cc3ccccc3)CC2)c1)c1ccc(Cl)c(Cl)c1.O=C(O)C(F)(F)F,16%
12,COc1ccc(Nc2nccc(-c3ccc4ccnc(NCCCCN)c4c3)n2)cc1,47%
13,Cc1ccc2c(OCCN3CCC(Cc4ccc5c(c4)NC(=O)CO5)CC3)cc(F)cc2n1.Cl,21%
14,CCCN(CCC)S(=O)(=O)c1ccc(C(=O)N2CCC(C(=O)OCC)CC2)cc1,41%
15,COc1ccccc1C1CCN(CCCCNC(=O)c2ccc(/C=C/c3cc(Cl)cc(Cl)c3)cc2)CC1,30%
16,Cc1cc(=NN=Cc2cccc(Cl)c2)c2cc(F)ccc2[nH]1,100%
17,CC(Cc1ccc(NC(=O)c2ccc(CC(C)NCc3ccc(Cl)c(Cl)c3)cc2)cc1)NCCc1cccc(Cl)c1 (configuration not stated),33%
18,N=C1NC(=O)C(=Cc2cn(-c3ccccc3)nc2-c2cccc(S(=O)(=O)N3CCCC3)c2)S1,68%
19,Cc1cc(C(F)(F)F)n2nc(C(=O)N(C)Cc3cncn3Cc3ccc(F)cc3)cc2n1,96%
20,NC1=NC(c2ccccc2)(c2ccccc2)C(=O)N1CC1CCC1.O=CO,74%

row,Compound,Inhibition
1,Br.CN1C(=O)C(=O)N(CCCCCONC(=N)N)C1=S,1%
2,Cc1noc(-c2ccc(N3CCC(C(=O)N4CCN(C(C)C)CC4)CC3)cc2)n1.Cl,0%
3,FC(F)(F)c1cc(C(F)(F)F)c2cc(CNCCCNc3nc4ccccc4[nH]3)[nH]c2c1,99%
4,COc1ccc2nc(Nc3nc4cnccc4[nH]3)sc2c1,26%
5,CCN(CCCN1CCCCC1)c1cc(C)nc(Nc2cccc(C(F)(F)F)c2)n1.O=C(O)C(F)(F)F,88%
6,Cn1nccc1C(=O)NCCNCc1ccc(-c2cccc(-c3nc4ccccc4[nH]3)c2)cc1.O=C(O)C(F)(F)F,87%
7,COc1ccc(NC(=O)Nc2ccc(C)c(-c3ccc(C(=O)Nc4ccncc4)cc3)c2)cc1,50%
8,Cc1cccc2nc(C(=O)Nc3nc(CN4CCC(C)CC4)cs3)cn12,80%
9,Cc1nn(-c2ccccc2)nc1C(=O)NC1CCN(CCNC(=O)c2ccc(Cl)c(Cl)c2)CC1.O=C(O)C(F)(F)F,5%
10,COc1ccc(S(=O)(=O)N(c2cc(Br)cc3c2OCC3)S(=O)(=O)c2ccc(OC)c(N3CCN(C)CC3)c2)cc1N1CCN(C)CC1,98%
11,O=C(Nc1ccc(OC2CCN(Cc3ccc(F)cc3)C2)cc1)c1ccco1.O=C(O)C(F)(F)F (configuration not stated),69%
12,Cc1cc2[nH]c(-c3ccc(C(=O)NCCCN4CCN(c5cccc(Cl)c5)CC4)cc3F)nc2cc1Cl,79%
13,COc1cccc(CN2Cc3ccccc3OC3(CCN(Cc4c[nH]c5cnccc45)CC3)C2)c1.O=C(O)C(F)(F)F,83%
14,CN(C)CCOc1ccc2c(c1)OC(C)(C)C=C2c1cccc2ccccc12.Cl,48%
15,COc1ccccc1N1CCN(CCCCNC(=O)c2ccc(NC(=O)c3cc4ccccc4o3)cc2)CC1,2%
16,O=C(CN1CCN(C(C(=O)Nc2cc(C(F)(F)F)ccc2Cl)c2ccccc2)CC1)NC1CC1 (configuration not stated),93%
17,CCCc1cc(Cc2cnc(N)nc2N)cc(CCC)c1OCCCCC(=O)OC,0%
18,CN(C)C(S)=NN=Cc1cccc(O)c1O,55%
19,CC(=O)Oc1c(C(=O)C2CCC(C(C)(C)C)CC2)c(OC(C)=O)c2ccccc2c1OC(C)=O (configuration not stated),96%
